Screening results from PubChem.
Shown are actives, neighbours in structure and some others; about 3.1% of the full set was active somewhere.
MBD2 DNA inh: inhibitors of MBD2 binding to methylated DNA, primary screen, biochemical, TR-FRET, DNA-binding domain, human; Methyl-CpG-binding domain protein 2 (Homo sapiens), Q9UBB5; MBD2 binding to methylated oligonucleotide; inhibition, % at 4.4 µM; hit rate 0.31% among 370,000; in the data active means inhibition above about 13%
Neddyl block: inhibitors of cullin neddylation, primary screen, biochemical, TR-FRET, uHTS, NAE and Ubc12. NEDD8-conjugating enzyme Ubc12 (Homo sapiens) + NEDD8-activating enzyme E1 regulatory …. calls only at 25 µM. hit rate 0.58% among 360,000. AID 651699, 2012; in the data active means inhibition above about 36%
LEDGF integ inh: blockers of LEDGF/p75-dependent integrase strand transfer – biochemical, TR-FRET, high throughput, primary screen; hit rate 0.64% among 370,000; inhibition, % at 3.7 µM; AID 743269, 2014; TR-FRET IN-LEDGF/p75 DNA integration, Eu/Cy5;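 active means inhibition above the screen-wide mean plus 3 SD, cut at about 13% in these data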;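 further: signal is the Cy5 over europium emission ratio at 671 and 618 nm; 0% = plate median of compound wells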
proKLK7 act: proKLK7 zymogen activators, primary screen, biochemical, fluorescence intensity; purified proKLK7, EDANS-DABCYL substrate fluorescence; 100% is mature enzyme control, 0% vehicle; activation, % at 7 µM; hit rate 0.9% among 370,000; AID 652039, 2013;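 active means activation above the mean of all tested compounds plus 3 SD, computed per campaign excluding outliers beyond control limits, cut at about 13% in these data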
UHRF1 binding: UHRF1 methylated DNA binding inhibitors, primary screen, counter-screen for MBD2 inhibitor project, biochemical, TR-FRET, human UHRF1, single concentration | E3 ubiquitin-protein ligase UHRF1 (Homo sapiens), Q96T88 | UHRF1 binding to methylated oligo | inhibition, % at 4.4 µM | hit rate 0.75% among 370,000;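 further: UHRF1 SRA domain binding a hemimethylated CpG hairpin DNA probe; 0% = median of test compound wells and 100% = reference inhibitor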
Rin1-Abl PPI inh: inhibitors of Rin1-Abl protein binding, primary screen, biochemical, TR-FRET. hit rate 0.4% among 360,000. Tyrosine-protein kinase ABL1 (Homo sapiens) + Ras and Rab interactor 1 (Homo sapiens), …. inhibition, % at 7.35 µM; in the data active means inhibition above about 5%, passing the limit was not always enough
UHRF1 DNA bind: UHRF1 methylated DNA binding inhibitors, counter-screen for MBD2 inhibitor project, biochemical, TR-FRET, human UHRF1. shares compounds with MBD2 DNA inh. UHRF1 binding to methylated oligonucleotide. inhibition, % at 4.4 µM. hit rate 25% among 1,000. AID 720530, 2013;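 further: UHRF1 SRA domain binding a labeled hemimethylated CpG hairpin DNA; 0% = vehicle only and 100% = reference inhibitor with vehicle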
MBD2 confirm: inhibitors of MBD2 binding to methylated DNA, confirmation, biochemical, TR-FRET, DNA-binding domain, human | AID 720531, 2013 | TR-FRET MBD2-DBD binding to methylated oligonucleotide | hit rate 26% among 1,000 | inhibition, % at 4.4 µM | shares compounds with MBD2 DNA inh; in the data active means inhibition above about 14%
* marks the source's active call; other numbers are inactive results; i = inactive; / = not tested or not shown. Unless noted, no stated cut-off is given here; in the data, active means inhibition above about 21%; inactive means the rest.

SMILES | MBD2 DNA inh | Neddyl block | LEDGF integ inh | proKLK7 act | UHRF1 binding | Rin1-Abl PPI inh | UHRF1 DNA bind | MBD2 confirm
CCCCn1nnnc1C(CCc1ccccc1)N1CCN(C/C=C/c2ccccc2)CC1 (configuration not stated) | 15* | i | -10 | 0 | 19 | 5 | 12 | 4
Cc1c2cnn(CC(=O)Nc3c(F)c(F)cc(F)c3F)c(=O)c2c(C)n1Cc1ccccc1F | 14* | i | 7 | 0 | 15 | 1 | 18 | 29*
COc1cccc(-c2cc(CNC(=O)[C@H]3O[C@@H](n4cnc(C(N)=O)n4)[C@H](O)[C@@H]3O)no2)c1 | -9 | / | 5 | 0 | 0 | / | / | /
C=C1[C@@H](O)[C@H](CC(C)C)N(Cc2ccccc2Br)S1(=O)=O | -2 | i | 2 | 1 | 0 | 1 | / | /
OC[C@@H](O)C(O)[C@@H](O)CO (some centres not stated) | 22* | i | 0 | 1 | 13 | -1 | 6 | 3
O=C1c2cccn2CC2Cc3ccccc3N12 (configuration not stated) | 3 | / | 2 | / | 3 | / | / | /
COc1cc(OC)nc(Oc2ccccc2/C=N/O)n1 | 15* | i | 3 | -1 | 0 | 0 | 0 | 4
O=C(CNc1ccccc1Cl)N/N=C1\CCCc2ccccc21 | 23* | i | 1 | 0 | 2 | 3 | 4 | 1
Cc1ccc(C2NC(=O)CCC2[N+](=O)[O-])cc1 (configuration not stated) | 1 | i | 0 | 0 | 0 | 9 | / | /
COc1ccc(S[C@]2(C(=O)N3CCCC3)CC(=O)N(P(=O)(OC)OC)[C@@H]2c2ccc(OC)cc2)cc1 | -10 | / | 8 | 1 | 1 | / | / | /
O=C(O)C1=CCC=CC1C(=O)O (configuration not stated) | 17* | i | 0 | -1 | 39* | 2 | 52* | 20*
COc1ncnc2c1ncn2CCCN(C)CCc1ccccn1 | 8 | i | 0 | -1 | 3 | -3 | / | /
COc1ccc(NC(=O)C[C@@H]2C(=O)N(c3ccc(OC)cc3)CC2(C)C)cc1 | 40* | i | 4 | 0 | -3 | 1 | 1 | 6
CC1CCCN(C(=O)COC(=O)CNC(=O)c2sc3ccccc3c2Cl)C1 (configuration not stated) | -8 | i | -5 | -1 | -2 | -87 | / | /
Cc1ccc(S(=O)(=O)NC(=O)Nc2cccc(S(=O)(=O)N(C)C)c2)cc1 | 56* | i | -1 | 0 | 2 | 0 | 6 | 2
CCC(C)NC(=O)CSc1nc2ccccc2c(=O)n1CCCN1CCCCC1 (configuration not stated) | 14* | i | -2 | 0 | 0 | 1 | 2 | 3
CC1(C)Oc2ccc3ccc(=O)oc3c2C(/C=N/O)=C1Cl | 5 | i | -6 | 0 | 5 | -3 | / | /
O=C(NCC1CCN(C(=O)C(=O)c2cccs2)CC1)c1ccc2c(c1)CCO2 | 19* | / | -3 | 0 | 14 | / | 7 | 3
COc1cc2nc(N3CCNCC3)nc(N)c2cc1OC | 14* | / | -1 | 6 | 14 | 8.2* | 32* | 27*
CS(=O)(=O)c1ccc(C(=O)Nc2nc(-c3ccco3)c(-c3ccco3)s2)cc1 | 41* | i | 89* | 0 | 88* | 2 | 12 | 4
N#Cc1nc(-c2ccco2)oc1NCc1ccco1 | 1 | / | 4 | 0 | 0 | -2 | / | /
O=C(NCCc1csc(-c2ccc(C(F)(F)F)cc2)n1)c1cccs1 | 2 | i | -1 | 0 | 0 | -2 | / | /
COCCn1c(N)c(N(Cc2ccccc2)C(=O)c2ccc3ccccc3c2)c(=O)[nH]c1=O | 13* | i | 10 | 0 | 26* | -3 | 6 | 2
CCCS(=O)(=O)NC(=O)C1(C)CCCN(C(=O)CCc2cccs2)C1 (configuration not stated) | -1 | i | -1 | 0 | 1 | -5 | / | /
COc1ccc([C@H]2C[C@@H](O)[C@H](n3cc(C4CC4)nn3)CN2C(=O)c2cccs2)cc1 | -5 | i | 0 | -1 | 2 | -1 | / | /
SMILES | MBD2 DNA inh | Neddyl block | LEDGF integ inh | proKLK7 act | UHRF1 binding | Rin1-Abl PPI inh | UHRF1 DNA bind | MBD2 confirm
CCCc1nc2c(C)cc(Br)cn2c1Cc1ccccc1 | 13* | i | -1 | 0 | 22* | -4 | 11 | 6
COC1=C[C@H](C(=O)NCc2ccccn2)[C@@]2(C)Cc3ccccc3[C@H]2CC1=O | -4 | / | -2 | 0 | -1 | / | / | /
CC(=O)Nc1nc(-c2ccccc2)ns1 | 13* | i | 0 | 1 | 2 | 3 | -1 | 6
CCCn1nc2cc(C(=O)NCc3ccc(OC)cc3)ccc2c1OCC | 14* | / | 12 | -13 | 29* | 1 | 6 | 4
CCC(=O)Nc1ccc(C(=O)COC(=O)c2nc3nccc(C)n3n2)cc1 | 34* | i | 10 | 0 | 55* | 0 | 31* | 30*
C[C@@H]1CN([C@@H](C)CO)C(=O)CCCn2cc(nn2)CO[C@H]1CN(C)C(=O)C1CC1 | 13* | / | 1 | 0 | 0 | / | 4 | 1
CCOc1cc(NC(=O)C2CC2)c(OCC)cc1NC(=O)c1cc(OC)c(OC)c(OC)c1 | -5 | / | -1 | 0 | 0 | 0 | / | /
O=C(c1cc(-c2cccc(O)c2)on1)N1CCOCC1 | 0 | i | 4 | 0 | 2 | -3 | / | /
O=C(c1cccn2c(=O)c3cc(Cl)ccc3nc12)N1CCN(Cc2ccc3c(c2)OCO3)CC1 | 1 | / | -2 | -29 | -9 | -17 | / | /
C=CCn1c(=O)c2c(nc3n2CCCN3Cc2ccccc2)n(C)c1=O | 15* | i | 6 | 0 | 25* | 2 | 5 | 2
CCOC(=O)c1ccc(NC(=O)NC2CCN(CC(=O)NCc3ccc4c(c3)OCO4)CC2)cc1 | 19* | i | 1 | 0 | 3 | 4 | 8 | 4
COc1ccc(N2CCN(C(=O)c3ccc(CS(=O)c4cccc(C)c4)o3)CC2)cc1 (configuration not stated) | 14* | i | -1 | 1 | 23* | 0 | 5 | 4
